Compound activity from PubChem BioAssay.
CRFR2-BP antag = CRF-BP/CRF-R2 complex antagonism; 350,000 compounds, 0.59% hits; HEK293 CRF-R2/CRF-BP, CRF-induced calcium fluorescence; inhibition, % at 11.8 µM; AID 588475;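 active = inhibition of the ligand-induced calcium signal above about 50% at the single tested concentration, limit read from the data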
CRFR2-BP ag = CRF-BP/CRF-R2 complex agonism; HEK293 CRF-R2/CRF-BP, calcium dye fluorescence (FLIPR); percent of saturating CRF peptide response; activation, % at 13.2 µM; 350,000 compounds, 0.46% hits; AID 588473;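 active = activation of at least 50%, plus an integration ratio under a set limit after plate pattern correction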
Myeloid diff 2 = promotes myeloid progenitor differentiation; ER-HoxA9 myeloid progenitors, lysozyme-GFP differentiation, flow cytometry; calls only at 10 µM; 360,000 compounds, 1% hits; AID 624256;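 active = normalized GFP-positive differentiation at or above the plate's own cutoff, the solvent-only control mean plus 3 SD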;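 note: cells exposed to compound for four days before flow analysis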
TPT1 inhibitor = inhibitors of Candida albicans tRNA 2'-phosphotransferase TPT1; recombinant caTPT1, FP RNA substrate dephosphorylation; inhibition, % at 5 µM; 300,000 compounds, 0.81% hits;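 active = inhibition above the mean of all tested compounds plus 3 SD, set per screening campaign, cut at about 24% in these data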
IDE act = boosts human insulin-degrading enzyme activity in HEK cells; FAbeta-B cleavage, fluorescence polarization; 0% vehicle, 100% cell-free pure enzyme wells; 340,000 compounds, 0.073% hits; activation, % at 5.96 µM; P14735;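 active = activation above the mean of all tested compounds plus 3 SD, set per screening campaign, cut at about 17% in these data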
Target sequence (P14735 whole entry, looked up): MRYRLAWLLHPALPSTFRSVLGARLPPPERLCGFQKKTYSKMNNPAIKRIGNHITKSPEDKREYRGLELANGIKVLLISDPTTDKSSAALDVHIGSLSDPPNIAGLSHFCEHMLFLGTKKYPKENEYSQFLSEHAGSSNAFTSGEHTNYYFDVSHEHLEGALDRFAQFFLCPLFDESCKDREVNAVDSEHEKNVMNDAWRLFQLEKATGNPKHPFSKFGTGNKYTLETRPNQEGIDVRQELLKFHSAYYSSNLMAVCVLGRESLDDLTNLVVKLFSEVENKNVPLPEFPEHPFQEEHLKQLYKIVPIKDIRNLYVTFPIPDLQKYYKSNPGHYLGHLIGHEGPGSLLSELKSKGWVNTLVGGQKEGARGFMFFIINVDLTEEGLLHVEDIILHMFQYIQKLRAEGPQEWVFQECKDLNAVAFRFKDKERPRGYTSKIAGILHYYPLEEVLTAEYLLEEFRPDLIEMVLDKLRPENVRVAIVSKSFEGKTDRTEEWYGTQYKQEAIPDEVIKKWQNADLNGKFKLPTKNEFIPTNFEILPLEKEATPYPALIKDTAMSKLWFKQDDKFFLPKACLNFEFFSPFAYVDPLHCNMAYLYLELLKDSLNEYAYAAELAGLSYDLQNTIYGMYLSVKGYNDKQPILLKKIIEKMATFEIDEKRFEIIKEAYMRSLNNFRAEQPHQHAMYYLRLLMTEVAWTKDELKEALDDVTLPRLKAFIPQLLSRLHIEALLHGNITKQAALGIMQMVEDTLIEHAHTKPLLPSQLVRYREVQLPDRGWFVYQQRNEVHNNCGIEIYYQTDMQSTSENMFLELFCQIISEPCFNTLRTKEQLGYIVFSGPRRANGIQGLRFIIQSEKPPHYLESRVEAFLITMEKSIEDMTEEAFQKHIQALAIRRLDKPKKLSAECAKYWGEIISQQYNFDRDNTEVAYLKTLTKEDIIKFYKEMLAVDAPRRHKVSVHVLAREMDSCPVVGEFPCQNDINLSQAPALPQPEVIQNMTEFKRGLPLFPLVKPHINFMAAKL
IDE cell inh = inhibits human insulin-degrading enzyme in HEK cells; P14735; FAbetaB cleavage, fluorescence polarization; inhibition, % at 5.59 µM; 320,000 compounds, 0.41% hits; AID 434962;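 active = percent inhibition above the average of all tested compounds plus 3 SD, set per screening campaign, cut at about 16% in these data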;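 note: IDE supplied by intact live HEK cells; FP after avidin binding of uncleaved biotin substrate so inhibition keeps polarization high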
Each line names hits and unclear results; the compound was inactive in the other large screens. Compounds with a hit are over-represented: about 2.6% of the library has one in this group of screens.

COc1ccc(CCNS(=O)(=O)c2cn(C)nc2C)cc1OC	none
C=CCN(c1ccccc1)S(=O)(=O)c1cccc(C(=O)O)c1	CRFR2-BP antag 97.9
O=C(Cn1sc2ccccc2c1=O)NC12CC3CC(CC(C3)C1)C2	IDE cell inh 58
CC(C)[C@H](NC(=O)N1CCn2c1nc1ccccc12)C(=O)N[C@H](Cc1ccccc1)C(=O)O	none
CCC1CCCCN1CCCNC(=O)c1cn(CC)c2ccc(S(=O)(=O)N(C)C3CCCCC3)cc2c1=O (centres undefined)	none
CC(=O)Nc1ccc(OC(=O)c2ccc(Br)c([N+](=O)[O-])c2)cc1	none
COCCn1c(SCC(=O)Nc2ccc3c(c2)OCCO3)nc2c(c1=O)SC(C)C2 (centres undefined)	Myeloid diff 2 active
CC(=O)Nc1ccc(Cl)cc1C(=O)O	none
COc1ccc(CNS(=O)(=O)NCc2ccccc2)cc1OC	CRFR2-BP ag 274.5
Cc1ccnn1CC(=O)N/N=C/c1ccc([N+](=O)[O-])s1	Myeloid diff 2 active
COc1ccc(CCNS(=O)(=O)c2cn(C)cn2)cc1OC	Myeloid diff 2 active
Cc1cc(C(=O)N/N=C/c2ccc([N+](=O)[O-])cc2)c2ccccc2n1	Myeloid diff 2 active
CC(=O)CC(c1ccccc1)S(=O)(=O)c1ccc([N+](=O)[O-])cc1 (centres undefined)	Myeloid diff 2 active
CCCNCCC(c1ccco1)c1ccccc1OC (centres undefined)	CRFR2-BP antag 55.6
Cc1oc(-c2ccc(Cl)cc2)nc1CN1CCCC(C(=O)NC2CC2)C1 (centres undefined)	none
CC1(C)CC(=O)C2=C(C1)N(Cc1ccco1)C(=O)C2(NC(=O)c1cccnc1)C(F)(F)F (centres undefined)	none
COc1cccc2sc(Nc3nnc(-c4ccccc4Cl)o3)nc12	CRFR2-BP ag 77, Myeloid diff 2 inconclusive
O=C(NCc1ccccc1C(F)(F)F)c1cccc2c1C(=O)c1ccc(N3CCCCC3)cc1S2(=O)=O	CRFR2-BP ag 76 (no result: TPT1 inhibitor)
Cc1cccc(S(=O)(=O)c2c(N)n(Cc3ccco3)c3nc4ccccc4nc23)c1	CRFR2-BP ag 96.9, Myeloid diff 2 active
COc1ccc(CCNC(=O)C(=O)NCC2OCCN2S(=O)(=O)c2ccc(OC)cc2)cc1 (centres undefined)	CRFR2-BP antag 64
CCN(C(=O)CSc1cc(C)c2ccc(OC)cc2n1)C1CCS(=O)(=O)C1 (centres undefined)	CRFR2-BP antag 98
O=C(Nc1ccc2c(c1)CCCN2C(=O)c1cccs1)c1cccc(F)c1	Myeloid diff 2 inconclusive
N#CC(C#N)=NNc1ccc(S(=O)(=O)N2CCCCC2)cc1	CRFR2-BP antag 66.1, CRFR2-BP ag 98.8
CC(CCc1ccco1)NC(=O)c1cccc2c1C(=O)N(C1CCCCC1)C2 (centres undefined)	CRFR2-BP antag 51
C[C@@H]1CCCCO[C@@H](CN(C)C(=O)c2ccncc2)[C@@H](C)CN([C@H](C)CO)C(=O)c2cc(N(C)C)ccc2O1	none (no result: TPT1 inhibitor, IDE act, IDE cell inh)
CCOC(=O)c1cnc2c(-c3ccccc3OC)c(C)nn2c1C	none
O=C(CCc1c[nH]c2ccccc12)N1CCN(S(=O)(=O)c2ccc(F)cc2)CC1	none (no result: TPT1 inhibitor, IDE cell inh)
Cc1ccc([C@@H]2C[C@H]3[C@@H](CN2S(=O)(=O)c2ccc(Cl)cc2)C(=O)C[C@@H](c2ccc(C)cc2)N3S(=O)(=O)c2ccc(Cl)cc2)cc1	none (no result: TPT1 inhibitor, IDE act, IDE cell inh)
CCOc1ccc2nc(NCCNC(=O)CC)c(C#N)cc2c1	Myeloid diff 2 active
CCN1/C(=C/C=C2/SC(=Nc3cccc4ncccc34)N(C)C2=O)Sc2ccccc21	Myeloid diff 2 active (no result: TPT1 inhibitor, IDE cell inh)
Oc1ccc2c(c1)OCC1(O)Cc3cc(O)c(O)cc3C21 (centres undefined)	IDE act 34 (no result: TPT1 inhibitor, IDE cell inh)
O=[N+]([O-])c1cc([N+](=O)[O-])c(Oc2ccc(Cl)c3cccnc23)cc1NN1CCCCC1	Myeloid diff 2 active
COc1ccc(C(=O)N2CCN(c3cccc(Cl)c3)CC2)c(OC)c1	none
CC[C@H](CO)Oc1cc(NCc2ccc(Cl)c(Cl)c2)c2ncn(C(C)C)c2c1	none (no result: TPT1 inhibitor)
COCCn1c(C)cc(C(=O)CSc2cc(C)c3ccc(OC)cc3n2)c1C	none
CN(C)S(=O)(=O)n1cc(/C=C(\NC(=O)c2ccccc2F)C(=O)N2CCCCC2)c2ccccc21	none (no result: TPT1 inhibitor, IDE act, IDE cell inh)
CCn1c(=N)n(CC(O)c2ccco2)c2ccccc21 (centres undefined)	none
O=[N+]([O-])/C(C(Cl)=C(Cl)Cl)=C(/NC1CC1)Sc1ccccc1	CRFR2-BP antag 56
CCc1cccc(NC(=S)N(CCCN2CCOCC2)C(C)c2cc3cccc(OC)c3o2)c1 (centres undefined)	CRFR2-BP antag 76.5
CCOC(=O)c1c(-c2ccccc2)oc2ccc(OC(C)=O)cc12	none
COCCn1c(-c2ccsc2)nc2c1c(=O)[nH]c(=O)n2CC(C)C	CRFR2-BP antag 51.2
C=CCn1c(O)c(C(CC)=Nc2ccccc2NC(=O)CC)c(=O)[nH]c1=O	CRFR2-BP antag 76.3
O=C(/C=C/c1ccncc1)c1ccc2c(c1)OCCO2	none (no result: Myeloid diff 2)
O=C(NC1CC1)c1cccc(NC(=O)C2CCCCC2)c1	none (no result: TPT1 inhibitor, IDE cell inh)
O=S(=O)(Nc1nc(-c2sccc2Cl)cs1)c1cc(Cl)ccc1Cl	CRFR2-BP antag 58.8
COc1ccccc1-c1nc(=S)c(C(C)=O)c(C)[nH]1	none (no result: IDE act)
CCCCOC(=O)c1ccc(NC(=O)C(=O)NCCN(C)C)cc1	none
O=C(CNC(=O)Cc1ccccc1)NCC(=O)OCc1ccccc1	none
CN(C(=O)COC(=O)C(Cc1ccccc1)NC(=O)c1ccccc1)c1ccccc1 (centres undefined)	none
COc1ccc(CCN2C(=O)CCC2(C)c2nnnn2-c2ccc3c(c2)OCCO3)cc1OC (centres undefined)	none (no result: CRFR2-BP antag, CRFR2-BP ag, TPT1 inhibitor, IDE act, IDE cell inh)
Cc1cc(Cl)c2oc(C(=O)N(C)Cc3nccn3C)c(C)c2c1	none (no result: TPT1 inhibitor, IDE cell inh)
O=C(COC(=O)COc1ccc(Cl)cc1Br)NCc1cccs1	CRFR2-BP antag 53
CSc1nc(-c2ccccc2)nc(NC(=O)c2ccccc2)c1C(C)=O	none
O=C(CCn1c(=O)oc2cc(Cl)ccc21)Nc1ccc(N2CCOCC2)cc1	Myeloid diff 2 active
Cc1cc(Br)ccc1SCC(=O)OCC(=O)NC1CC1	Myeloid diff 2 active
O=C(c1ccc(S(=O)(=O)Nc2ccccc2)cc1)N1CCCC(C(F)(F)F)C1 (centres undefined)	CRFR2-BP ag 72.9
COc1ccc(CN2CCN(C(=O)CCC(=O)Nc3nnc(C4CCCCC4)s3)CC2)cc1F	Myeloid diff 2 active
